# ChEMBL document CHEMBL3433997, “St. Jude Leishmania screening dataset” (2016)
# Biological target: Hexose transporter 1 (Plasmodium falciparum) (UniProt O97467)
# Assay: ST_JUDE_LEISH: Cytotoxicity at 2uM final concentration against transgenic Leishmania Mexicana promastigotes LmPfHT that are glucose transport deficient and complemented with the Plasmodium falciparum hexose transporter. Activity is measured by DNA content using SYBR green in vitro
# Format: functional
row,SMILES,inhibition [%]
1,FC(F)(F)c1ccc2[nH]c(-c3ccc(-c4ccc(CN5CCN(c6cnccn6)CC5)cc4)s3)nc2c1,1.86
2,CCN(CC)CCOC(=O)c1ccc(NC(=O)c2cc(-c3ccc(C)cc3)nc3ccccc23)cc1,0.95
3,COc1ccc(NC(=O)CCNc2cc(C)nc(Nc3ccccc3)n2)cc1,5.64
4,COc1ccc(-c2ccccc2CNC2Cc3ccccc3C2)cc1S(=O)(=O)NCCN1CCCC1,0.5
5,CCCN(CCC)CCCCC(C)Nc1c2ccc(Cl)cc2nc2ccc(OC)cc12 (stereo not given),8.65
6,O=C(Cn1cc(C(F)(F)F)cc(Cl)c1=O)N1CCN(S(=O)(=O)c2ccc(Cl)cc2)CC1,1.76
7,Cc1ccc(NC(=O)c2ccc(CN3CCCN(Cc4cccc(O)c4)CC3)cc2)cc1F,6.4
8,O=C(COc1ccccc1Cl)N1CCc2cc3nccc(N4CCN5CCC[C@H]5C4)c3cc21,5.14
9,CCn1c(-c2nonc2N)nc2c(-c3cccc(NC(=O)Nc4cccc(OC)c4)c3)ncc(OCCCN)c21,2.8
10,CN(C(=O)NCCc1ccccc1)C1CCN(CCCCCNC(=O)/C=C/c2ccc(Cl)c(Cl)c2)CC1,12
11,O=C(Nc1cc(F)cc(-c2cccnc2)c1)c1ccc2c(=O)n(Cc3ccccc3)cnc2c1,1.52
12,CC(C)(NCc1ncc[nH]1)c1nc(-c2ccc(Cl)c(O)c2)c(-c2ccncc2)[nH]1,3.34
13,Cc1cccc2nc(-c3ccc(-c4cccc(CN5CCN(c6ccc(C#N)cn6)CC5)c4)s3)[nH]c12,-1.69
14,CCN(C1CCCCC1)S(=O)(=O)c1ccc(OC)c(N2CCN(C(=O)C(Cl)(Cl)Cl)CC2)c1,-2.46
15,CC(=O)Nc1nc(C(=O)Nc2ccc(-c3ccc(-c4nc5ccccc5[nH]4)cc3)cc2)cs1,2.54
16,Cc1cccc2nc(-c3ccc(-c4ccc(CNCc5ccccc5)cc4)s3)[nH]c12,4.44
17,O=C(/C=C/c1c(Cl)cccc1Cl)NC1CCC(CN2CCC(c3c[nH]c4ccncc34)CC2)CC1 (stereo not given),5.98
18,COCCNCc1ccc(-c2ccc3c(Nc4ccc(F)cc4Cl)ccnc3c2)o1,4.05
19,CCCC(N)C(=O)NC1CCN(c2c(F)c(N)c3c(=O)c(C(=O)O)cn4c3c2Oc2ccccc2-4)C1 (stereo not given),82.6
20,COc1cc(C2CCN(CCCCNC(=O)c3ccc(NC(=O)c4cc(C(F)(F)F)cc(C(F)(F)F)c4)cc3)CC2)ccc1OC(C)C,0.93

row,SMILES,inhibition [%]
1,COc1ccc2ccccc2c1CCCCN1CCN(CC(c2ccc(F)cc2)N2CCN(C3CCCC3)CC2)CC1 (stereo not given),4.07
2,Cc1nnsc1C(=O)Nc1cccc(-c2ccc(-c3nc4ccccc4[nH]3)s2)c1,1.37
3,Cc1ccc(NC(=O)NC2CCN(c3ccnc4cc(Cl)ccc34)CC2)cc1,7.47
4,COc1ccc2ncc(F)c([C@@H](O)CN3CCC(NCc4cc(C#N)c5c(c4)CCO5)CC3)c2n1,3.05
5,COc1ccc(NC(=O)[C@H](Cc2ccccc2)Nc2cc(C)nc(NCc3ccccc3C)n2)cc1,5.01
6,CC(C)C[C@H](NC(=O)c1cc2ccccc2s1)C(=O)N[C@H]1CCN(Cc2ccc(OC[C@@H]3CCCN3C)c(Cl)c2)C1,10.6
7,CN(C)CCN(C)Cc1ccc(-c2ccc(NC(=O)c3cccc(Cl)c3)cc2)cc1,6.44
8,CCc1c(CCNCCCCCCNCCc2ccc([N+](=O)[O-])cc2)ccc(O)c1O,-0.9
9,CN(C)c1ccc(CN2CCC(NC(=O)c3ccc(-c4ccccc4Cl)s3)CC2)cc1,1.07
10,Oc1ccc(Cl)cc1CN1CCCC(COC(c2ccc(F)cc2)c2ccc(F)cc2)C1 (stereo not given),1.7
11,CCOc1c(OC)ccc2c1CCN(CCN1CCC(CNC(=O)c3ccc(-c4ccc(C#N)cc4)cc3)CC1)C2,-0.26
12,Cc1cnc(Nc2cccc(CCN3CCOCC3)c2)nc1NC(C)C,9.73
13,CS(=O)(=O)c1ccc(CNCc2cccc(-c3cccc(-c4nc5cc(C(F)(F)F)ccc5[nH]4)c3)c2)cc1,5.92
14,COc1ccc(Oc2ccc(-c3c(C)[nH]c(C)c(Cl)c3=O)cc2)cc1,3.46
15,Cc1ccc(NC(=O)c2ccc(NCCCN(C)Cc3ccccc3)c([N+](=O)[O-])c2)cc1F,3.73
16,CSc1nc2nc(C)c(Cc3cccc(F)c3)c(C)n2n1,-0.45
17,CC(C)c1ccc(CN2CCC(CNC(=O)c3cc(-c4ccccc4F)cs3)C2)cc1 (stereo not given),4.88
18,Cc1nc(N)nc(N)c1OCCCOc1ccccc1Br,61.8
19,CCC(C)OC(=O)C1=C(C)NC2=C(C(=O)CC(c3ccc(OC)c(OC)c3)C2)C1c1ccc(O)cc1 (stereo not given),1.77
20,N#Cc1ccc2c(c1)CN(C1CCC(NC(=O)C3=Cc4cc(Cl)ccc4OC3)CC1)CCC2 (stereo not given),6.19

# Biological target: Glucose transporter (Leishmania mexicana) (UniProt O61059)
# Assay: ST_JUDE_LEISH: Cytotoxicity at 2uM final concentration against transgenic Leishmania Mexicana promastigotes LmGT2 that are glucose transport deficient and complemented with the L. Mexicana glucose transporter 2. Activity is measured by DNA content using SYBR green in vitro
# Format: functional
row,SMILES,inhibition [%]
1,FC(F)(F)c1ccc2[nH]c(-c3ccc(-c4ccc(CN5CCN(c6cnccn6)CC5)cc4)s3)nc2c1,-2.19
2,CCN(CC)CCOC(=O)c1ccc(NC(=O)c2cc(-c3ccc(C)cc3)nc3ccccc23)cc1,1.21
3,COc1ccc(NC(=O)CCNc2cc(C)nc(Nc3ccccc3)n2)cc1,5.8
4,COc1ccc(-c2ccccc2CNC2Cc3ccccc3C2)cc1S(=O)(=O)NCCN1CCCC1,2.53
5,CCCN(CCC)CCCCC(C)Nc1c2ccc(Cl)cc2nc2ccc(OC)cc12 (stereo not given),9.34
6,O=C(Cn1cc(C(F)(F)F)cc(Cl)c1=O)N1CCN(S(=O)(=O)c2ccc(Cl)cc2)CC1,-0.25
7,Cc1ccc(NC(=O)c2ccc(CN3CCCN(Cc4cccc(O)c4)CC3)cc2)cc1F,6.83
8,O=C(COc1ccccc1Cl)N1CCc2cc3nccc(N4CCN5CCC[C@H]5C4)c3cc21,6.01
9,CCn1c(-c2nonc2N)nc2c(-c3cccc(NC(=O)Nc4cccc(OC)c4)c3)ncc(OCCCN)c21,1.32
10,CN(C(=O)NCCc1ccccc1)C1CCN(CCCCCNC(=O)/C=C/c2ccc(Cl)c(Cl)c2)CC1,12.4
11,O=C(Nc1cc(F)cc(-c2cccnc2)c1)c1ccc2c(=O)n(Cc3ccccc3)cnc2c1,-1.46
12,CC(C)(NCc1ncc[nH]1)c1nc(-c2ccc(Cl)c(O)c2)c(-c2ccncc2)[nH]1,3.01
13,Cc1cccc2nc(-c3ccc(-c4cccc(CN5CCN(c6ccc(C#N)cn6)CC5)c4)s3)[nH]c12,1.21
14,CCN(C1CCCCC1)S(=O)(=O)c1ccc(OC)c(N2CCN(C(=O)C(Cl)(Cl)Cl)CC2)c1,-0.47
15,CC(=O)Nc1nc(C(=O)Nc2ccc(-c3ccc(-c4nc5ccccc5[nH]4)cc3)cc2)cs1,3.01
16,Cc1cccc2nc(-c3ccc(-c4ccc(CNCc5ccccc5)cc4)s3)[nH]c12,3.06
17,O=C(/C=C/c1c(Cl)cccc1Cl)NC1CCC(CN2CCC(c3c[nH]c4ccncc34)CC2)CC1 (stereo not given),4.84
18,COCCNCc1ccc(-c2ccc3c(Nc4ccc(F)cc4Cl)ccnc3c2)o1,5.59
19,CCCC(N)C(=O)NC1CCN(c2c(F)c(N)c3c(=O)c(C(=O)O)cn4c3c2Oc2ccccc2-4)C1 (stereo not given),76.2
20,COc1cc(C2CCN(CCCCNC(=O)c3ccc(NC(=O)c4cc(C(F)(F)F)cc(C(F)(F)F)c4)cc3)CC2)ccc1OC(C)C,1.71

row,SMILES,inhibition [%]
1,COc1ccc2ccccc2c1CCCCN1CCN(CC(c2ccc(F)cc2)N2CCN(C3CCCC3)CC2)CC1 (stereo not given),1.41
2,Cc1nnsc1C(=O)Nc1cccc(-c2ccc(-c3nc4ccccc4[nH]3)s2)c1,-0.11
3,Cc1ccc(NC(=O)NC2CCN(c3ccnc4cc(Cl)ccc34)CC2)cc1,8.65
4,COc1ccc2ncc(F)c([C@@H](O)CN3CCC(NCc4cc(C#N)c5c(c4)CCO5)CC3)c2n1,0.58
5,COc1ccc(NC(=O)[C@H](Cc2ccccc2)Nc2cc(C)nc(NCc3ccccc3C)n2)cc1,2.59
6,CC(C)C[C@H](NC(=O)c1cc2ccccc2s1)C(=O)N[C@H]1CCN(Cc2ccc(OC[C@@H]3CCCN3C)c(Cl)c2)C1,8.09
7,CN(C)CCN(C)Cc1ccc(-c2ccc(NC(=O)c3cccc(Cl)c3)cc2)cc1,6.55
8,CCc1c(CCNCCCCCCNCCc2ccc([N+](=O)[O-])cc2)ccc(O)c1O,0.31
9,CN(C)c1ccc(CN2CCC(NC(=O)c3ccc(-c4ccccc4Cl)s3)CC2)cc1,1.76
10,Oc1ccc(Cl)cc1CN1CCCC(COC(c2ccc(F)cc2)c2ccc(F)cc2)C1 (stereo not given),-2.44
11,CCOc1c(OC)ccc2c1CCN(CCN1CCC(CNC(=O)c3ccc(-c4ccc(C#N)cc4)cc3)CC1)C2,1.45
12,Cc1cnc(Nc2cccc(CCN3CCOCC3)c2)nc1NC(C)C,2.69
13,CS(=O)(=O)c1ccc(CNCc2cccc(-c3cccc(-c4nc5cc(C(F)(F)F)ccc5[nH]4)c3)c2)cc1,3.97
14,COc1ccc(Oc2ccc(-c3c(C)[nH]c(C)c(Cl)c3=O)cc2)cc1,2.72
15,Cc1ccc(NC(=O)c2ccc(NCCCN(C)Cc3ccccc3)c([N+](=O)[O-])c2)cc1F,2.68
16,CSc1nc2nc(C)c(Cc3cccc(F)c3)c(C)n2n1,0.34
17,CC(C)c1ccc(CN2CCC(CNC(=O)c3cc(-c4ccccc4F)cs3)C2)cc1 (stereo not given),8.4
18,Cc1nc(N)nc(N)c1OCCCOc1ccccc1Br,43.6
19,CCC(C)OC(=O)C1=C(C)NC2=C(C(=O)CC(c3ccc(OC)c(OC)c3)C2)C1c1ccc(O)cc1 (stereo not given),1.8
20,N#Cc1ccc2c(c1)CN(C1CCC(NC(=O)C3=Cc4cc(Cl)ccc4OC3)CC1)CCC2 (stereo not given),5.6
